These results are taken from PubChem BioAssay (NCATS).

Results filed as inconclusive are left out. Unmarked numbers belong to inactive results. Activity calls are given as the source filed them. Calls come from the whole dose curve; as a rule, active = well fitted cell-killing curve with a large enough effect; inconclusive = small, poorly fitted or top-dose-only effect, or effect the other way; inactive = no such curve, though single readings can be large or run the other way.
Potency is the fitted concentration of half-maximal effect.

One assay can be described thus: Quantitative High-Throughput drug screen in 47 multiple myeloma cell lines against the NCATS MIPE library collection: JJN3_DSMZ cell viability assay (AID 1918966; note: nearly all actives have a fitted effect of over 50% in size). Particulars: JJN3 myeloma cells viability, CellTiter-Glo ATP, 48 h; series mostly up to 45.8 µM. Summed up: (§1)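 CellTiter-Glo luminescence (ATP) after 48 h compound exposure, 37C/5% CO2; 500 cells/well; MIPE 4.0 approved/investigational drugs pinned in; DMSO = 100%, media only = 0% viability.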
On to `O=C(Nc1ncc(-c2cc(C(F)F)nn2-c2c(Cl)cccc2Cl)s1)C1CC1`, for which the Potency was 1.32 µM (active).

As to `Cc1[nH]nc2ccc(-c3cncc(OC[C@@H](N)Cc4ccccc4)c3)cc12`, the Potency was 1.18 µM (active).

Take `Nc1ncnc2c1c(-c1cccc(OCc3ccccc3)c1)cn2C1CC(CN2CCCC2)C1` (stereo not drawn): the Potency was 5.9 µM (active).

In the case of `COc1cc(C)c(Sc2cnc(NC(=O)c3ccc(CNC(C)C(C)C)cc3)s2)cc1C(=O)N1CCN(C(C)=O)CC1` (stereo not drawn), the Potency is 16.6 µM (active).

As to `COc1cc2c(Oc3ccc(-c4cnc(Nc5ccc(F)cc5)n(C)c4=O)cc3F)ccnc2cc1OCCCN1CCOCC1`, the Potency was 11.8 µM (active).

As for `C[C@@H]1COC(Nc2ccc3ncnc(Nc4ccc(OCc5nccs5)c(Cl)c4)c3c2)=N1`, the Potency is 20.9 µM (active).

As to `COc1cc2c(NC3CCN(C(C)C)CC3)nc(C3CCCCC3)nc2cc1OCCCN1CCCC1`, the Potency is 13.2 µM (active).

In the case of `O=C(Cc1ccc(-c2ccc(OCCN3CCOCC3)cc2)cn1)NCc1ccccc1`, the Potency is 0.132 µM (active).

As for `Cn1cc(-c2[nH]c3cc(NC(=O)[C@H](N)C4CCCCC4)cc4c3c2C=NNC4=O)cn1`, the Potency is 0.662 µM (active).

For `CNC(=O)c1ccccc1Nc1nc(Nc2ccc(N3CCOCC3)cc2OC)ncc1Cl`, the Potency is 3.72 µM (active).

With `CC(C)c1ccccc1Cc1cc(C(=O)Nc2ccc(S(=O)(=O)c3ccccc3C(C)(C)C)cc2)c(O)c(O)c1O`, the Potency is 14.8 µM (active).

For the molecule `O=C(CCCCCCC(=O)Nc1ccc([C@H]2O[C@@H](CSc3nc(-c4ccccc4)c(-c4ccccc4)o3)C[C@@H](c3ccc(CO)cc3)O2)cc1)NO`, the Potency was 13.2 µM (active).

For the molecule `CCS(=O)(=O)c1cccc(-c2cc(C(=O)NC3CCN(C)CC3)c(C)c3[nH]c4ncc(C)cc4c23)c1`, the Potency is 1.66 µM (active).

Take `COc1cc2ncnc(Nc3ccc(F)c(Cl)c3)c2cc1NC(=O)C=CCN1CCCCC1`: the Potency was 20.9 µM (active).

On to `C#Cc1cccc(Nc2ncnc3cc(OC)c(OCCCCCCC(=O)NO)cc23)c1`, for which the Potency was 0.132 µM (active).

`CC=C1NC(=O)[C@H]2CSSCCC=C[C@H](CC(=O)N[C@H](C(C)C)C(=O)N2)OC(=O)[C@H](C(C)C)NC1=O`: the Potency was 0.0418 µM (active).

`O=c1[nH]nc(Sc2ncc([N+](=O)[O-])s2)n1-c1ccc2c(c1)OCCO2`: the Potency was 2.09 µM (active).

As to `CC[C@@]1(O)C(=O)OCc2c1cc1n(c2=O)Cc2cc3cc(O)ccc3nc2-1`, the Potency is 1.87 µM (active).

Turning to `COc1ccc(-c2cc3c(C)nc(N)nc3n(C3CCC(OCCO)CC3)c2=O)cn1` (stereo not drawn), the Potency is 0.0833 µM (active).

On to `OCc1ccc(-c2ccc(-c3ccc(CO)s3)o2)s1`, for which the Potency was 16.6 µM (active).

Regarding `CN1CCN(c2cc(C(=O)Nc3ccc4c(c3)-c3c(c(C(N)=O)nn3-c3ccc(F)cc3)CC4)c(Cl)cn2)CC1`, the Potency is 0.235 µM (active).

For `CN(C)CC=CC(=O)Nc1cc2c(Nc3ccc(F)c(Cl)c3)ncnc2cc1O[C@H]1CCOC1`, the Potency was 4.69 µM (active).

For the molecule `CC(C)c1cc(C(=O)N2Cc3ccc(CN4CCN(C)CC4)cc3C2)c(O)cc1O`, the Potency is 0.209 µM (active).

Consider `N#CCNC(=O)c1ccc(-c2ccnc(Nc3ccc(N4CCOCC4)cc3)n2)cc1`, for which the Potency is 13.2 µM (active).

For `Nc1ncnc2c1c(-c1cnc3[nH]ccc3c1)nn2C1CCCC1`, the Potency was 2.35 µM (active).

`NC1(Cc2ccc(Cl)cc2)CCN(c2ncnc3[nH]ccc23)CC1`: the Potency is 13.2 µM (active).

Consider `COc1ccc2c(c1)CC[C@@H](CN(C)CC(=O)O)[C@H]2c1ccccc1`, for which the Potency is 10.5 µM (active).

As for `Nc1cc(C(F)(F)F)c(-c2cc(N3CCOCC3)nc(N3CCOCC3)n2)cn1`, the Potency was 3.72 µM (active).

In the case of `COc1cccc2c(NCc3ccccc3)nc(-n3c(N)nc4ccccc43)nc12`, the Potency was 6.62 µM (active).

The next assay in a line: Quantitative High-Throughput drug screen in 47 multiple myeloma cell lines against the NCATS MIPE library collection: H1112_PLB cell viability assay (AID 1918967; note: nearly all actives have a fitted effect of over 30% in size). The conditions noted are these: H1112 myeloma cells viability, ATP luminescence, 48 h; series mostly up to 45.8 µM. Summed up:
as §1
In the case of `O=C(Nc1ncc(-c2cc(C(F)F)nn2-c2c(Cl)cccc2Cl)s1)C1CC1`, the Potency is 0.469 µM (active).

For the molecule `Cc1[nH]nc2ccc(-c3cncc(OC[C@@H](N)Cc4ccccc4)c3)cc12`, the Potency was 1.87 µM (active).

For `Nc1ncnc2c1c(-c1cccc(OCc3ccccc3)c1)cn2C1CC(CN2CCCC2)C1` (stereo not drawn), the Potency was 16.6 µM (active).

In the case of `COc1cc2c(Oc3ccc(-c4cnc(Nc5ccc(F)cc5)n(C)c4=O)cc3F)ccnc2cc1OCCCN1CCOCC1`, the Potency is 14.8 µM (active).

In the case of `C[C@@H]1COC(Nc2ccc3ncnc(Nc4ccc(OCc5nccs5)c(Cl)c4)c3c2)=N1`, the Potency was 1.32 µM (active).

For the molecule `COc1cc2c(NC3CCN(C(C)C)CC3)nc(C3CCCCC3)nc2cc1OCCCN1CCCC1`, the Potency was 9.35 µM (active).

As to `Cc1cc(C(=O)N2CCN(c3cccc(Cl)c3)CC2)n(-c2ccccc2)n1`, the Potency was 0.833 µM (active).

Turning to `O=C(Cc1ccc(-c2ccc(OCCN3CCOCC3)cc2)cn1)NCc1ccccc1`, the Potency was 0.0187 µM (active).

In the case of `Nc1ccn([C@@H]2O[C@H](CO)[C@H](O)C2(F)F)c(=O)n1`, the Potency is 0.0187 µM (active).

For the molecule `O=C(CCCCCCC(=O)Nc1ccc([C@H]2O[C@@H](CSc3nc(-c4ccccc4)c(-c4ccccc4)o3)C[C@@H](c3ccc(CO)cc3)O2)cc1)NO`, the Potency is 13.2 µM (active).

With `COc1cc2ncnc(Nc3ccc(F)c(Cl)c3)c2cc1NC(=O)C=CCN1CCCCC1`, the Potency was 8.33 µM (active).

`C#Cc1cccc(Nc2ncnc3cc(OC)c(OCCCCCCC(=O)NO)cc23)c1`: the Potency is 0.296 µM (active).

Consider `CC=C1NC(=O)[C@H]2CSSCCC=C[C@H](CC(=O)N[C@H](C(C)C)C(=O)N2)OC(=O)[C@H](C(C)C)NC1=O`, for which the Potency is 0.0372 µM (active).

With `O=c1[nH]nc(Sc2ncc([N+](=O)[O-])s2)n1-c1ccc2c(c1)OCCO2`, the Potency was 2.64 µM (active).

In the case of `COc1ccc(-c2cc3c(C)nc(N)nc3n(C3CCC(OCCO)CC3)c2=O)cn1` (stereo not drawn), the Potency was 0.662 µM (active).

Turning to `OCc1ccc(-c2ccc(-c3ccc(CO)s3)o2)s1`, the Potency was 16.6 µM (active).

In the case of `Cc1cnc(Nc2ccc(F)cc2Cl)nc1-c1c[nH]c(C(=O)N[C@H](CO)c2cccc(Cl)c2)c1`, the Potency is 16.6 µM (active).

Turning to `COc1ccc(CC2c3cc(OC)c(OC)cc3CC[N+]2(C)CCC(=O)OCCCCCOC(=O)CC[N+]2(C)CCc3cc(OC)c(OC)cc3C2Cc2ccc(OC)c(OC)c2)cc1OC` (stereo not drawn), the viability was 104% [at 5.15 µM].

As for `CN(C)CC=CC(=O)Nc1cc2c(Nc3ccc(F)c(Cl)c3)ncnc2cc1O[C@H]1CCOC1`, the Potency was 5.9 µM (active).

With `CC(C)c1cc(C(=O)N2Cc3ccc(CN4CCN(C)CC4)cc3C2)c(O)cc1O`, the Potency was 5.26 µM (active).

With `N#CCNC(=O)c1ccc(-c2ccnc(Nc3ccc(N4CCOCC4)cc3)n2)cc1`, the Potency was 18.7 µM (active).

Regarding `Nc1ncnc2c1c(-c1cnc3[nH]ccc3c1)nn2C1CCCC1`, the Potency is 6.62 µM (active).

With `Nc1cc(C(F)(F)F)c(-c2cc(N3CCOCC3)nc(N3CCOCC3)n2)cn1`, the Potency is 0.743 µM (active).

As for `COc1cccc2c(NCc3ccccc3)nc(-n3c(N)nc4ccccc43)nc12`, the Potency was 7.43 µM (active).
